# Experimental data taken from ChEMBL document CHEMBL4808148, “HDAC6 screening dataset using tau-based substrate in an enzymatic assay yields selective inhibitors and activators” (2021).
# Screen size: about 5,600 compounds; about 390 (7%) showed an effect of 50% or more. Shown is part of a subset that was picked to be rich in strong results. Residues, ends and D or L forms follow the SMILES beside them.
# Target: T1, Protein deacetylase HDAC6 (Homo sapiens) (UniProt Q9UBN7)
# T1 sequence (whole entry): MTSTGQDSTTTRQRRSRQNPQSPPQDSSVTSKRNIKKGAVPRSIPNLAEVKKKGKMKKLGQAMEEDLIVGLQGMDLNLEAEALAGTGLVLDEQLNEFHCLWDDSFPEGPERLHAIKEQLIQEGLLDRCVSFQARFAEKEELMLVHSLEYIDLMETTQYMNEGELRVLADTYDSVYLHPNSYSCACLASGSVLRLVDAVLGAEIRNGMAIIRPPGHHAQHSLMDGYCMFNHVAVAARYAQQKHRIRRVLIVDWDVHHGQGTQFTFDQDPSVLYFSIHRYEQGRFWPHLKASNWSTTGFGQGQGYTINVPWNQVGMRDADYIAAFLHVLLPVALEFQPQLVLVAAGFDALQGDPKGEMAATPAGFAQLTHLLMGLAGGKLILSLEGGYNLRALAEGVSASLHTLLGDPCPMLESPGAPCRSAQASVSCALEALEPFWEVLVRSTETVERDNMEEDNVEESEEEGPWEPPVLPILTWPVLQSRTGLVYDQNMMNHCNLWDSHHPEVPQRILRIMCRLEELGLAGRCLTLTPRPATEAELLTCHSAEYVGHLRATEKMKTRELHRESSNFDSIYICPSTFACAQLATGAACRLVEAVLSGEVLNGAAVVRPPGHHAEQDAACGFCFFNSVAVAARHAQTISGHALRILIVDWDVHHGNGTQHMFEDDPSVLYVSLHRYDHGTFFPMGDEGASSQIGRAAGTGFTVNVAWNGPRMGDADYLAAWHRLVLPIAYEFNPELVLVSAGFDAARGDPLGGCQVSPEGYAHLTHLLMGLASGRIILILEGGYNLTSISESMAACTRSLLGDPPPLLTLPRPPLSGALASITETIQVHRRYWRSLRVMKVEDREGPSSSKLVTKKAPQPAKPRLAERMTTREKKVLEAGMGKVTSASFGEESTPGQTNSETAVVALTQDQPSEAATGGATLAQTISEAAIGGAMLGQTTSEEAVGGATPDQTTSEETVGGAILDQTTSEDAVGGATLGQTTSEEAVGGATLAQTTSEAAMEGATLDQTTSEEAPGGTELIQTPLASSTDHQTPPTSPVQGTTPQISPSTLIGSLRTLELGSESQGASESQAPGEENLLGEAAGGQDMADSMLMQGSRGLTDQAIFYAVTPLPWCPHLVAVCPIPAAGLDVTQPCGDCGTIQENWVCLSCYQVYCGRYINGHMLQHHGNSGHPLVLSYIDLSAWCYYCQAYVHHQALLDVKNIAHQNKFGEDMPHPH
# Settings: at 10 µM
row,SMILES,inhibition
1,Cc1c(Cl)cccc1Nc1ccccc1C(=O)O,32.3%
2,CS(=O)(=O)c1ccc([C@@H](CC2CCCC2)C(=O)Nc2nccs2)cc1,-9.75%
3,c1ccc2c(Cc3c[nH]c4ccccc34)c[nH]c2c1,71.8%
4,CC1(C)CC(Oc2ccc(-c3ccc(-c4cn[nH]c4)cc3O)nn2)CC(C)(C)N1,8.09%
5,Nc1[nH]cnc2ncnc1-2,-1.89%
6,COC(=O)N1CCN(Cc2cccc(NC(=O)Nc3ccc(C)nc3)c2F)CC1,57.5%
7,NCC(=O)N[C@@H](CCC(N)=O)C(=O)O (H-Gly-Gln-OH),29.1%
8,Cc1cccc(Nc2cc(Cl)nc(SCC(=O)O)n2)c1C,9.22%
9,CN(C(=O)C(Cl)Cl)c1ccc(OC(=O)c2ccco2)cc1,5.17%
10,c1ccc(-c2ccc(CNc3nc(-c4ccccn4)nnc3-c3ccccc3)cc2)cc1,58.9%
11,CNNCc1ccc(C(=O)NC(C)C)cc1,4.33%
12,COc1ccc(/C=C/C(=O)O)cc1,-4.93%
13,C[C@@H]([C@@H](O)c1ccc(O)cc1)N1CCC(O)(c2ccccc2)CC1,14.2%
14,C=C(C)[C@@H]1CC[C@]2(C(=O)O)CC[C@]3(C)[C@H](CC[C@@H]4[C@@]5(C)CC[C@H](OC(=O)CC(C)(C)C(=O)O)C(C)(C)[C@@H]5CC[C@]43C)[C@@H]12,26.3%
15,O=c1c(O[C@@H]2O[C@H](CO)[C@H](O)[C@H](O)[C@H]2O)c(-c2ccc(O)c(O)c2)oc2cc(O)cc(O)c12,28.9%
16,O=C(Nc1cnn2ccc(N3CCC[C@@H]3c3cc(F)ccc3F)nc12)N1CC[C@H](O)C1,28.9%
17,NS(=O)(=O)c1cc2c(cc1C(F)(F)F)NC(Cc1ccccc1)NS2(=O)=O (stereo not drawn),103%
18,Cc1csc(S(=O)(=O)N(CC(C)C)c2cc3c(cc2OCc2ccc(C(=O)O)cc2)CCC3)n1,1.78%
19,O=C(/C=C/c1ccc(O)c(O)c1)OCCc1ccccc1,80.7%
20,Cc1nc2ccc(Oc3ccc(F)cc3)cc2c(=O)n1C[C@H]1CCCN(C(C)C)C1,7.87%
21,O=C(NO)c1ccc(O)c(O)c1,87.6%
22,O=C(O)COc1ccc(C(=O)c2cccs2)c(Cl)c1Cl,19.9%
23,CC[N+](C)(CC)CCOC(=O)C(O)(c1ccccc1)C1CCCCC1 (stereo not drawn),-2.19%
24,CO/N=C(/C(=O)N[C@@H]1C(=O)N2C(C(=O)O)=C(CSc3nc(=O)c(O)nn3C)CS[C@H]12)c1csc(N)n1,-3.44%
25,O=C(Cn1ccnc1[N+](=O)[O-])NCc1ccccc1,32.3%
26,Cc1cccc(Nc2ccncc2S(=O)(=O)NC(=O)NC(C)C)c1,-9.9%
27,C[C@@H](CN1CCC(n2c(=O)[nH]c3cc(Cl)ccc32)CC1)NC(=O)c1ccc2ccccc2c1,8.37%

row,SMILES,inhibition
1,CN(C)CC/C=C1/c2ccccc2COc2ccc(CC(=O)O)cc21,2.79%
2,CCCCc1oc2ccc(NS(C)(=O)=O)cc2c1C(=O)c1ccc(OCCCN(CCCC)CCCC)cc1,18.6%
3,CCCCOC(=O)c1ccc(N)cc1,44.5%
4,O=C1Nc2cc(Br)ccc2/C1=C1/Nc2ccccc2/C1=N\O,93.4%
5,CCCN(C/C=C/I)C1CCc2cccc(O)c2C1 (stereo not drawn),14.4%
6,Cc1ccc(F)c(NC(=O)Nc2ccc(-c3cccc4[nH]nc(N)c34)cc2)c1,94.5%
7,CCCc1cc(C)[nH]c(=O)c1CNC(=O)c1cc(-c2ccc(N3CCN(C(C)C)CC3)nc2)cc2c1cnn2C(C)C,8.48%
8,CCCCN1CC(O)C(O)C(O)C1CO (stereo not drawn),-6.7%
9,Cc1nc(C#Cc2ccnc(Cl)c2)c(C)n1-c1ccc(F)cc1,5.29%
10,COc1cc(O)c2c(c1)C(=O)c1cc(C)cc(O)c1C2=O,24.3%
11,Cn1cc(C2=C(c3ccc(Cl)cc3Cl)C(=O)NC2=O)c2ccccc21,-5.95%
12,CCc1cc2c(cc1CC)CC(NC[C@H](O)c1ccc(O)c3[nH]c(=O)ccc13)C2,15.6%
13,CC1(C)Oc2ccc(C#N)cc2[C@@H](N2CCCC2=O)[C@@H]1O,-9.16%
14,COc1ccc(C(=O)N2CCCc3cc(C4=NNC(=O)SC4C)ccc32)cc1OC (stereo not drawn),7.12%
15,Cc1cc(C)c2nc(-c3ccccn3)cc(C(=O)Nc3ccc(S(=O)(=O)Nc4onc(C)c4C)cc3)c2c1,-6.66%
16,O=C1NC(=O)C(c2ccccc2[N+](=O)[O-])=C1Nc1ccc(O)c(Cl)c1,3.99%
17,O=C(O)c1cc2occc2[nH]1,21.7%
18,O=C(O)c1cc(O)c2c(Cl)cc(Cl)cc2n1,6.69%
19,OCc1cc([C@@H](O)CNCCCCCCOCCOCc2c(Cl)cccc2Cl)ccc1O,59.3%
20,NC(=O)OCC(O)COc1ccc(Cl)cc1 (stereo not drawn),47.1%
21,CCN(CC)C(=S)S,13.4%
22,C=CC(=O)Nc1cccc(Oc2nc(Nc3ccc(N4CCN(C)CC4)cc3)nc3ccsc23)c1,14.3%
23,COc1cc(/C=C/c2ccc(OC)cc2OC)cc(OC)c1,86.2%
24,CN(C)C(=O)n1nnnc1Cc1ccc(-c2ccccc2)cc1,26.8%
25,O=[N+]([O-])c1cc2nc(O)c(O)nc2cc1[N+](=O)[O-],-5.28%
26,c1ccc2c(c1)CCC[C@H]2Nc1nc2ccccc2[nH]1,96.9%
